This is an account of results in PubChem BioAssay (NCATS).

Results filed as inconclusive are left out. Calls of active or inactive are those of the source. Calls follow the shape of the dose curve; as a rule, active = well fitted inhibition curve with a large enough effect; inconclusive = small, poorly fitted or top-dose-only effect; inactive = flat fitted curve, though single readings scatter.

Assay in all cases: qHTS profiling for inhibitors of Plasmodium falciparum proliferation (AID 504749); also: nearly all actives have a fitted effect of over 60% in size
What all share (conditions): P. falciparum in erythrocytes, SYBR Green DNA, 72 h; series mostly up to 28.7 µM
A general note: In qHTS, concentration-response curves come from the screen itself.

The test system of one test is CP266. Put shortly:
(§1)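 SYBR Green fluorescence (ex 485 nm, em 535 nm) reports parasite DNA after 72 h compound exposure of infected red cells at 0.3% parasitemia, 2.5% hematocrit; signal normalized to 0.29 uM artemisinin and vehicle wells.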

A further test concerns CP268. Put shortly: as §1
The next test concerns CP269. Put shortly: as §1
A further test has as its system CP286. The essentials: as §1
The next test has as its system CP291. The essentials: as §1
The subject of a further test is CP297. Put shortly: as §1
The subject of the next test is CP305. The essentials: as §1
The next test relates to CP315. The essentials: as §1
For another test, the system named is CP325. The essentials: as §1
A further test concerns CP329. The essentials:
as §1
Potency is read from the fitted curve at half-maximal effect.

For the molecule `Cc1nc(-c2ccc(Cl)cc2)oc1COC(C)(C)C(=O)O`, the Potency result in the test with CP266, in the test with CP268, in the test on CP269, in the test on CP286, in the test with CP291 and with CP297 was “inactive” each time. In addition, the Potency entry with CP305, in the test on CP315, in the test on CP325 and with CP329 was “inactive” each time.

Regarding `Cc1c[nH]c2ccccc12`, the Potency entry in the test with CP266, in the test on CP268, in the test with CP269, with CP286, with CP291 and in the test with CP297 was “inactive” each time. For the same molecule, the Potency result with CP305, in the test with CP315, in the test on CP325 and in the test with CP329 was “inactive” each time.

On to `COc1ccc(-c2cc(C(F)F)nn2-c2ccc(S(N)(=O)=O)cc2)cc1F`, for which the Potency result in the test on CP266, in the test with CP268, with CP269, with CP286, in the test with CP291 and with CP297 was “inactive” throughout. The Potency result in the test with CP305, with CP315, in the test on CP325 and with CP329 was “inactive” each time.

For the molecule `COc1cc([C@H]2Oc3cc([C@H]4Oc5cc(O)cc(O)c5C(=O)[C@@H]4O)ccc3O[C@@H]2CO)ccc1O`, the Potency entry in the test on CP266, in the test on CP268, in the test with CP269, in the test with CP286, in the test on CP291 and with CP297 was “inactive” in each case. Also, the Potency entry in the test with CP305, with CP315, in the test with CP325 and in the test with CP329 was “inactive” each time.

As to `COP(=O)(OC)OC(c1ccc(Cl)cc1)P(=O)(OC)OC` (stereo not given), the Potency entry with CP266, in the test with CP268, in the test on CP269, in the test on CP286, with CP291 and in the test with CP297 was “inactive” each time. For the same molecule, the Potency result with CP305, in the test with CP315, with CP325 and with CP329 was “inactive” in each case.

As for `COc1cc(C(=O)N2CCCCCCC2)cc(OC)c1OC`, the Potency entry in the test with CP266, in the test on CP268, in the test with CP269, with CP286, with CP291 and with CP297 was “inactive” in each case. Besides, the Potency entry with CP305, in the test with CP315, in the test on CP325 and with CP329 was “inactive” each time.

`CCc1oc2ccccc2c1C(=O)c1cc(I)c(O)c(I)c1`: the Potency result in the test with CP266, in the test with CP268, in the test on CP269, in the test with CP286, with CP291 and in the test on CP297 was “inactive” each time. The Potency result with CP305, with CP315, with CP325 and in the test on CP329 was “inactive” throughout.

As for `CC(=O)OC[C@H]1O[C@@H](n2ncc(=O)[nH]c2=O)[C@H](OC(C)=O)[C@@H]1OC(C)=O`, the Potency entry in the test with CP266, in the test on CP268, in the test on CP269, in the test with CP286, in the test with CP291 and in the test with CP297 was “inactive” each time. Also, the Potency entry with CP305, in the test with CP315, in the test on CP325 and in the test on CP329 was “inactive” each time.

`Nc1ccc(S(=O)(=O)NCc2ccccc2)cc1`: the Potency entry with CP266, in the test with CP268, with CP269, in the test on CP286, in the test on CP291 and in the test on CP297 was “inactive” throughout. Besides, the Potency entry with CP305, in the test on CP315, with CP325 and in the test on CP329 was “inactive” throughout.

For `CCCCCCCC/C=C\CCCCCCCCN`, the Potency result in the test on CP266, with CP268, in the test on CP269, with CP286, in the test on CP291 and in the test on CP297 was “inactive” each time. For the same molecule, the Potency entry in the test on CP305, in the test on CP315, in the test with CP325 and with CP329 was “inactive” in each case.

`CCN1/C(=C/C=C/c2sc3ccccc3[n+]2CC)Sc2ccccc21`: the Potency is 675 nM (active) in the test with CP266; 536 nM (active) in the test on CP268; 379 nM (active) in the test with CP269; 50.1 nM (active) in the test with CP286; 379 nM (active) with CP291; 849 nM (active) in the test with CP297. The Potency in the test with CP305 was 190 nM (active); in the test on CP315, 757 nM (active); in the test with CP325, 601 nM (active); in the test on CP329, 426 nM (active).

For `CC(=O)Oc1ccc(C)cc1`, the Potency entry in the test with CP266, with CP268, in the test on CP269, with CP286, in the test with CP291 and in the test with CP297 was “inactive” in each case. The Potency entry with CP305, with CP315, in the test on CP325 and in the test on CP329 was “inactive” in each case.

For `COc1cc(N)c(Cl)cc1C(=O)NC1CCN(Cc2ccccc2)CC1`, the Potency entry in the test with CP266, in the test with CP268, with CP269, with CP286, with CP291 and in the test with CP297 was “inactive” in each case. In addition, the Potency result with CP305, with CP315, with CP325 and in the test with CP329 was “inactive” each time.

As to `C/C=C/c1ccc(O)c(OC)c1`, the Potency result in the test with CP266, in the test with CP268, with CP269, in the test with CP286, in the test on CP291 and with CP297 was “inactive” each time. For the same molecule, the Potency result in the test with CP305, in the test with CP315, in the test on CP325 and in the test on CP329 was “inactive” each time.

`OC1C(O)C(O)C(O)C(O)C1O` (stereo not given): the Potency entry in the test on CP266, in the test with CP268, in the test on CP269, in the test on CP286, in the test on CP291 and in the test on CP297 was “inactive” throughout. Moreover, the Potency entry in the test with CP305, in the test on CP315, in the test with CP325 and in the test on CP329 was “inactive” in each case.

With `C#C[C@]1(O)CC[C@H]2[C@@H]3CCC4=CC(=O)CC[C@@H]4[C@H]3CC[C@@]21CC`, the Potency result with CP266, in the test with CP268, with CP269, in the test on CP286, in the test with CP291 and with CP297 was “inactive” each time. In addition, the Potency entry in the test with CP305, in the test with CP315, in the test with CP325 and in the test on CP329 was “inactive” throughout.

In the case of `CCCc1ncc(C[n+]2ccccc2C)c(N)n1`, the Potency result in the test with CP266, in the test with CP268, in the test with CP269, with CP286, with CP291 and in the test on CP297 was “inactive” in each case. Also, the Potency result in the test with CP305, in the test with CP315, in the test on CP325 and in the test on CP329 was “inactive” throughout.

`N/C(=N\N=C\c1ccc(Cl)cc1)N/N=C/c1ccc(Cl)cc1`: the Potency result in the test with CP266, with CP268, in the test with CP269, with CP291, in the test with CP297 and in the test with CP305 was “inactive” in each case. The Potency result with CP315, in the test on CP325 and in the test with CP329 was “inactive” each time. Besides, the Potency with CP286 is 3550 nM (active).

`CCOC(=O)[C@H](CCc1ccccc1)N[C@@H](C)C(=O)N1[C@H](C(=O)O)C[C@H]2CCCC[C@@H]21`: the Potency result with CP266, in the test with CP268, in the test with CP269, with CP286, in the test on CP291 and with CP297 was “inactive” each time. The Potency result in the test on CP305, in the test on CP315, in the test on CP325 and with CP329 was “inactive” each time.

Turning to `CCCCCCCCCCCCCCCCO`, the Potency entry in the test with CP266, in the test with CP268, in the test with CP269, in the test with CP286, in the test with CP291 and in the test on CP297 was “inactive” throughout. The Potency result in the test with CP305, with CP315, with CP325 and in the test on CP329 was “inactive” throughout.
